Screening results: PubChem, several laboratories
An excerpt weighted towards active compounds, which were near 4.3% of everything screened.
PfHsp40 yeast – restores yeast growth despite PfHsp40 toxicity. AID 504582. 340,000 compounds, 0.68% hits. growth rescue, % at 12.5 µM. S. cerevisiae expressing PfHsp40, growth rescue, ATP luminescence; in the data active = growth rescue above about 28%, passing the limit was not always enough; inconclusive = no clear call, values can overlap the other calls;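 note: yeast W303a lacking pdr1 and pdr3 grown in galactose medium; growth measured after three days at 30 °C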
MazF activator – increases E. coli MazEF RNase cleavage of RNA; FAM/BHQ RNA-DNA oligo cleavage fluorescence, 5 h; activation, % at 20 µM; 350,000 compounds, 0.32% hits; in the data active = activation above about 50%
Target sequence (P0AE70 whole entry, looked up): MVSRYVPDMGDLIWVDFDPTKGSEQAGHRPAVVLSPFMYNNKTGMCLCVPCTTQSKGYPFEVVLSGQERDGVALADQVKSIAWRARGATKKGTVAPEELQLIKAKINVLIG
Anthrax LF inh2 – inhibitors of Bacillus anthracis lethal factor protease; P15917; multiplex microsphere protease cleavage assay, LF; inhibition, % at 10 µM; 360,000 compounds, 0.12% hits; AID 588501; in the data active = inhibition above about 30%; inconclusive = no clear call, values can overlap the other calls
BoNT-F LC inh – blocks Botulinum neurotoxin F light chain protease. Multiplex microsphere protease cleavage assay, flow cytometry. inhibition, % at 10 µM. 360,000 compounds, 0.22% hits. AID 588497; in the data active = inhibition above about 35%, passing the limit was not always enough; inconclusive = no clear call, values can overlap the other calls
Bead autofluor – compound fluorescence in toxin protease inhibitor counterscreen. AID 624483. fluorescence intensity (test concentration not listed). 360,000 compounds, 3.1% hits. compound autofluorescence counterscreen, microsphere flow cytometry; stronger effect = higher value; in the data active = fluorescence intensity above about 16000; inconclusive = no clear call, values can overlap the other calls
BoNT-A LC inh2 – BoNT A light chain protease inhibition; multiplex microsphere protease substrate cleavage, flow cytometry; 360,000 compounds, 0.17% hits; inhibition, % at 10 µM; in the data active = inhibition above about 30%; inconclusive = no clear call, values can overlap the other calls
BoNTA LC inh 1 – BoNT/A light chain protease inhibition | shares compounds with BoNT-F LC inh | inhibition, % at 10 µM | AID 602139 | multiplex microsphere protease assay, flow cytometry | 720 compounds, 3% hits; in the data active = inhibition above about 32%
BoNT-F LC CP1 – inhibitors of Botulinum neurotoxin F light chain protease | shares compounds with BoNT-F LC inh | inhibition, % at 10 µM | multiplex microsphere protease cleavage assay, flow cytometry | 720 tested, under 10 active
Anthrax LF CP1 – Bacillus anthracis lethal factor protease inhibition | shares compounds with BoNT-F LC inh | multiplex microsphere protease cleavage assay, LF | inhibition, % at 10 µM | 720 tested, under 10 active | AID 602142
Hits are given with their value; i = inactive; ? = inconclusive; nt = no result shown. Unless noted, the rule behind the calls is not given here.

SMILES	PfHsp40 yeast	MazF activator	Anthrax LF inh2	BoNT-F LC inh	Bead autofluor	BoNT-A LC inh2	BoNTA LC inh 1	BoNT-F LC CP1	Anthrax LF CP1
Cc1cc(-c2nnc(SCC(=O)Nc3ccccc3)n2C)no1	i	i	32	?	i	?	i	i	i
CCCC(C(=O)NC(C)(C)CC)N(CC1CCCO1)C(=O)CNS(=O)(=O)c1ccc(F)cc1 (stereo unspecified)	i	i	30	i	i	i	i	i	i
CNC(=O)C(=O)Nc1nc(C23CC4CC(CC(C4)C2)C3)cs1	i	i	i	i	i	i	nt	nt	nt
CCOc1ccc(-c2nc(CSc3nncs3)cs2)cc1OC	i	i	i	41	?	i	i	i	i
COc1ccc2nc(SCC(=O)Nc3ccc(S(=O)(=O)N4CCCC4)cc3)c(C#N)cc2c1	i	i	i	i	i	i	nt	nt	nt
O=C(CSCc1ccc(Cl)cc1)N/N=C/c1ccc(OCC(=O)Nc2ccccc2)cc1	i	i	i	i	i	i	nt	nt	nt
Cc1ccc2nc(SCC(=O)O)nc(C)c2c1	i	i	i	40	i	i	i	i	i
Nc1c(C(=O)Nc2ccc(Cl)c(C(=O)O)c2)sc2nc3c(cc12)CCCC3	i	i	i	i	i	i	nt	nt	nt
O=C(Nc1ccc(S(=O)(=O)Nc2ccccn2)cc1)c1cccc(Cl)c1	i	i	i	36	i	i	i	i	i
O=C(CSc1nnc(CNC(=O)c2ccc(F)cc2)o1)NCC1CCCO1 (stereo unspecified)	i	i	i	i	i	i	nt	nt	nt
O=C(c1cccn2c(=O)c3ccc(Cl)cc3nc12)N1CCC2(CC1)OCCO2	i	i	i	i	i	i	nt	nt	nt
Cc1c(C(=O)Nc2ccccc2[N+](=O)[O-])csc1-c1ccccc1	i	i	i	39	i	i	i	i	i
COc1ccc(-c2ncc3ccccn23)cc1	i	i	i	i	i	i	i	i	i
O=C(Nc1nc2c(s1)CN(Cc1ccccc1)CC2)c1cccc(S(=O)(=O)N2CCc3ccccc32)c1	i	i	30	i	i	i	i	i	i
Cc1ccc(S(=O)(=O)N2CCCCC2)cc1NC(=O)c1c(-c2ccccc2)noc1C	i	i	i	i	i	i	nt	nt	nt
COc1cc(OC)cc(-c2ncc3ccccn23)c1	i	i	i	i	i	i	i	i	i
CCOc1ccc(C(=O)Nc2c3c(nn2-c2ccc(F)cc2)CS(=O)C3)cc1 (stereo unspecified)	i	i	i	i	i	i	nt	nt	nt
CCOc1ccc(OCCOCCNCCOC)cc1	i	i	i	41	i	i	i	i	i
Nc1nnc(-c2ccc(Cl)c([N+](=O)[O-])c2)s1	i	i	i	i	i	i	nt	nt	nt
OC(COC1CCCCC1)CN1CCCCC1 (stereo unspecified)	i	i	i	i	i	i	nt	nt	nt
COC(=O)CC1C(=O)NCCN1C(=S)NC(=O)c1sc2ccccc2c1Cl (stereo unspecified)	i	i	i	i	i	i	nt	nt	nt
O=C(Nc1nc2ccsc2c(=O)s1)C1CCC1	i	i	i	i	i	i	nt	nt	nt
Cc1ccc2nc(C(C)(C)C)c(Cc3ccsc3)n2c1	nt	nt	i	i	i	i	nt	nt	nt
Cc1cc(C)c(-n2nnnc2SC(C)C)c(C)c1	i	i	i	i	i	i	nt	nt	nt
O=C(Nc1ccccc1)c1ccc(S(=O)(=O)Nc2cccc(O)c2)cc1	i	i	i	i	i	i	i	i	i
SMILES	PfHsp40 yeast	MazF activator	Anthrax LF inh2	BoNT-F LC inh	Bead autofluor	BoNT-A LC inh2	BoNTA LC inh 1	BoNT-F LC CP1	Anthrax LF CP1
N#Cc1ccc(S(=O)(=O)NC2CCCCNC2=O)cc1 (stereo unspecified)	i	i	i	42	i	i	i	i	i
CCOC(=O)C1=C(C)NC(C)=C(C(=O)OCC)C1C(=O)OCC(=O)NCc1ccco1	i	i	i	i	i	i	nt	nt	nt
CC(=O)Nc1ccc(NC(=O)CSc2nnc(N)n2-c2ccccc2)cc1	i	i	i	39	i	i	i	i	i
CCCCCn1c(=O)c(C(=O)Nc2ncccc2C)c(O)c2ccccc21	i	i	i	38.3	i	i	i	i	i
CCCCNC(=O)Cn1cnc([N+](=O)[O-])n1	i	i	i	40	i	i	i	i	i
O=C(C(=O)N1CCCCC1)c1c(-c2ccccc2)[nH]c2ccccc12	nt	i	i	i	i	i	nt	nt	nt
O=C1c2ccccc2NC(c2ccc(Cl)cc2Cl)N1Cc1ccccc1 (stereo unspecified)	i	i	i	i	i	i	nt	nt	nt
COc1ccc(COC(=O)CN2C(=O)NC3(CCCC3)C2=O)cc1F	i	i	i	i	?	i	nt	nt	nt
CC(Oc1ccc(Cl)cc1)C(=O)NCC1CCCO1 (stereo unspecified)	i	i	i	i	i	i	nt	nt	nt
CCN1C(=O)c2ccccc2Sc2ccc(C(=O)N3CCC4(CC3)OCCO4)cc21	i	i	i	i	i	i	nt	nt	nt
C=C1CC2C(=O)N(Cc3ccccc3)C(C(=O)OCC)(C(=O)OCC)C1N2C(=O)OC(C)(C)C (stereo unspecified)	i	i	i	i	i	i	nt	nt	nt
Cc1ccc(NC(=O)CCn2cc(C(F)(F)F)ccc2=O)cc1	nt	i	i	i	i	i	nt	nt	nt
Cn1cncc1C#Cc1c(-c2ccc(S(C)(=O)=O)cc2)sc2ccccc12	i	i	i	i	i	i	nt	nt	nt
O=C(NCc1cc(Cl)cc(Cl)c1)c1ccc2nc([C@H]3C[C@H](O)[C@@H](CO)O3)[nH]c2c1	nt	nt	i	i	i	i	nt	nt	nt
CCC(C)[C@H](NC(=O)Nc1ccccc1F)C(=O)O (stereo partly specified)	i	i	i	i	i	i	nt	nt	nt
COc1ccc(CNC(=O)CNC(=O)c2cccs2)c(OC)c1	i	i	i	i	i	i	nt	nt	nt
O=[N+]([O-])c1ccc(Nc2ccccc2)c2nonc12	i	i	i	i	i	i	nt	nt	nt
COC(=O)[C@H](CCSC)NC(=O)NCCC1=CCCCC1	i	i	i	i	i	i	nt	nt	nt
O=C1C2C3C=CC(CC3)C2C(=O)N1c1ccc(Cl)cc1Cl (stereo unspecified)	i	i	i	60	i	i	i	i	i
CCn1cc(CNC(=O)c2c(-c3c(Cl)cccc3Cl)noc2C)c(C)n1	i	i	i	35	i	i	i	i	i
Cc1ccccc1-c1cc2nc(NCc3cccnc3)n(C)c(=O)c2s1	nt	nt	i	i	i	i	nt	nt	nt
CCn1c(SCC(=O)N2CCCCCC2)nc2ccccc2c1=O	i	i	i	i	i	i	nt	nt	nt
N#Cc1ccc(-c2ccc(C3Nc4ccccc4C(=O)N3O)o2)cc1 (stereo unspecified)	i	i	i	i	i	i	nt	nt	nt
CCCOC(=O)c1ccc(NC(=O)C(CC)CC)cc1	i	i	i	i	i	i	nt	nt	nt
CCC(C)c1cc(S(=O)(=O)N2CCOCC2)ccc1OC (stereo unspecified)	i	i	i	44	i	i	i	i	i
CCCc1cc(=O)[nH]c(SCCc2ccccc2)n1	i	i	i	?	i	i	nt	nt	nt
Cc1nc2cc(F)ccc2n1C1CCN(Cc2nnnn2CCc2ccccc2)CC1	i	i	i	42	i	i	i	i	i
Cc1nc2ccc(Cl)cc2nc(C)/c1=N\O	i	i	i	i	i	i	nt	nt	nt
